Laboratory results as given in the supplement of paper PMC6555819.

test system: PPARg DBDmut IVT, anti-PPARg (DBD mutation: PPARg1 K132A/R137A, NR concentration 270 nM); assay: PBM binding z-score (relative to random genomic background probes); higher = stronger binding; sequences stand for … in GC…GCGATTGACAGCGTAGAATGAAGG
Procedure, shortened: (§1)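 Custom Agilent 4×180K protein-binding microarrays carried double-stranded probes, each with a 34-nt variable region. These regions held direct-repeat seeds, single-nucleotide variants, half-site ablations and random human genomic background sequences. Ligand-free nuclear receptor dimers were incubated on the arrays for 1 h, antibodies against each partner (one per run) detected binding, and scanned fluorescence was regression-normalized. Binding z-scores take the random background probes as reference.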

| Sequence | PBM binding z-score |
| --- | --- |
| TTACCAACGTGAAAGGTCGTTGATGCACGCCTTG | -0.158 |
| CCTACTGCGCCACGAAAGGTCATTGATTCAGTGA | 0.0242 |
| TCATATAGGTAAACGTGAAAGTCGAACGATATGA | 1.61 |
| GGAACGAGGGCAAAGTTGATAGCATCTGTCGACG | -0.103 |
| CCTAGCAGGCCAATCTGGGTGACTCAAGGCTTGA | -0.739 |
| TCTGCTGGGTCAGTTGGTCAGCTAACGAGCTGCC | -0.161 |
| CCTACTAGGTCATGGTCAGCTAATCTACAGTATG | 1.91 |
| TCTGTTAGTTGAAGGGCAACCGACGAGTCCGTTT | 0.734 |
| TCGGCTAGGTCAACGATGGTCAGCTAATCTGCTA | -0.603 |
| AGAATGAGGTTAATAAGATCAGGGAATTGCGGTC | 0.384 |
| AGAACGAGGGCAATGAGTTGATAGTACGGGTGGC | 0.0133 |
| AGTCAAAGTTCATCTAGGGAACGTAAGATATGCT | 1.04 |
| ATAACGAGGGCACGCTGAGTTGATAGCAGAGTAG | 1.47 |
| ATCTGTAGGTAACCAAGTTCAGTGAATGCCGAAC | 0.924 |
| AGAACGAGGGCACGCTGAGTTGAGAGCAGAGTAG | 0.203 |
| CTCGAAAGGTCGTGCTGAGGTGAGTATACCAAAC | 0.0024 |
| CAAACTAGGTCCAGAGGTCAAAGTCCGCTTCCCG | 0.535 |
| CGTCCAAGGTCAAAGGTCAGTGACGAGATGACGG | 0.0683 |
| GGAACGAGGGCAAAGTTGATAGAATCTGTCGACG | -0.207 |
| TCTTGTAGATCAATAGAGGATAAGAAAGTGCGCT | 1.05 |

| Sequence | PBM binding z-score |
| --- | --- |
| CGAACCAGGTCAAGGACAGTGAATCTCCGCACGC | 1.5 |
| CCGGCTAGGTCATGGTCAGCTAATCTACAGTATG | -0.269 |
| ATACCAAGGTGCTCGTGAGGTCGTTGATACTAAC | 0.215 |
| CCAACTAGGTCAAGGACAGTGAATCTCCGCACGC | 1.81 |
| GTAACGAGGGCAAGTTGATAGCAGAGTTTGATGG | 0.937 |
| TCTGCTAGGTCAGTTGGACAGCTAACGAGCTGCC | 0.399 |
| AGTCAAAGCTCAGGACGAGGTAACGTAAAGCACG | -0.455 |
| ACGTACGGGTCAACGAGGTTATAGCACGCGTATA | 0.418 |
| CCTTACGGGTCACTGACAGGTTAGAGCATTTGGA | -0.672 |
| CGAACTAGGTCATCCAGGACAGTCAATACATTGA | 2.33 |
| CAAACTAGGCCAAAGGTCAAAGTCGAGCCAACCA | 1.59 |
| CGTCCAAGGTCAATGTCAGTGAAAGAGACTCGAA | -0.37 |
| TCTATTACTTGAAGGGCAACCGACGAGTCCGTTT | 1.12 |
| TCTTGTAGATCAACAGGAGGTTAAGAACGATCGA | 0.593 |
| TCATATAGGTAAATGCTAGGTGAAAGTCCGATCT | 1.03 |
| TCTAGTTGGTCACGGAGGTCACACAAGACGGGTA | 0.71 |
| CGAACTAGGTCATCCAAGACAGTGAATACATTGA | 2.15 |
| TCTTATAGATCAACAGGAGGTTAAGAAAGATCGA | 0.867 |
| CGAACTAGGTCAGAACAGGAAAGTGAAGGATGAT | 0.812 |
| ATATGTAGGTTATCGCGTCATTCAGTTTGCGCAT | 2.41 |

test system: PPARg homodimer (NR concentration 180 nM); assay: as above
Procedure, shortened: as §1

| Sequence | PBM binding z-score |
| --- | --- |
| TTACCAACGTGAAAGGTCGTTGATGCACGCCTTG | 1.27 |
| CCTACTGCGCCACGAAAGGTCATTGATTCAGTGA | 4.6 |
| TCATATAGGTAAACGTGAAAGTCGAACGATATGA | 0.529 |
| GGAACGAGGGCAAAGTTGATAGCATCTGTCGACG | -0.0124 |
| CCTAGCAGGCCAATCTGGGTGACTCAAGGCTTGA | -0.0827 |
| TCTGCTGGGTCAGTTGGTCAGCTAACGAGCTGCC | -0.167 |
| CCTACTAGGTCATGGTCAGCTAATCTACAGTATG | 2.59 |
| TCTGTTAGTTGAAGGGCAACCGACGAGTCCGTTT | 1.19 |
| TCGGCTAGGTCAACGATGGTCAGCTAATCTGCTA | 1.19 |
| AGAATGAGGTTAATAAGATCAGGGAATTGCGGTC | 1.23 |
| AGAACGAGGGCAATGAGTTGATAGTACGGGTGGC | 0.221 |
| AGTCAAAGTTCATCTAGGGAACGTAAGATATGCT | 1.73 |
| ATAACGAGGGCACGCTGAGTTGATAGCAGAGTAG | 0.669 |
| ATCTGTAGGTAACCAAGTTCAGTGAATGCCGAAC | 0.414 |
| AGAACGAGGGCACGCTGAGTTGAGAGCAGAGTAG | 0.469 |
| CTCGAAAGGTCGTGCTGAGGTGAGTATACCAAAC | 1.84 |
| CAAACTAGGTCCAGAGGTCAAAGTCCGCTTCCCG | 3.29 |
| CGTCCAAGGTCAAAGGTCAGTGACGAGATGACGG | 6.48 |
| GGAACGAGGGCAAAGTTGATAGAATCTGTCGACG | 0.397 |
| TCTTGTAGATCAATAGAGGATAAGAAAGTGCGCT | 0.615 |

| Sequence | PBM binding z-score |
| --- | --- |
| CGAACCAGGTCAAGGACAGTGAATCTCCGCACGC | 2.06 |
| CCGGCTAGGTCATGGTCAGCTAATCTACAGTATG | 2.5 |
| ATACCAAGGTGCTCGTGAGGTCGTTGATACTAAC | 0.541 |
| CCAACTAGGTCAAGGACAGTGAATCTCCGCACGC | 2.38 |
| GTAACGAGGGCAAGTTGATAGCAGAGTTTGATGG | 0.983 |
| TCTGCTAGGTCAGTTGGACAGCTAACGAGCTGCC | -0.587 |
| AGTCAAAGCTCAGGACGAGGTAACGTAAAGCACG | 0.053 |
| ACGTACGGGTCAACGAGGTTATAGCACGCGTATA | 1.72 |
| CCTTACGGGTCACTGACAGGTTAGAGCATTTGGA | 2.02 |
| CGAACTAGGTCATCCAGGACAGTCAATACATTGA | 1.98 |
| CAAACTAGGCCAAAGGTCAAAGTCGAGCCAACCA | 2.88 |
| CGTCCAAGGTCAATGTCAGTGAAAGAGACTCGAA | 2.27 |
| TCTATTACTTGAAGGGCAACCGACGAGTCCGTTT | 0.761 |
| TCTTGTAGATCAACAGGAGGTTAAGAACGATCGA | 0.264 |
| TCATATAGGTAAATGCTAGGTGAAAGTCCGATCT | 0.763 |
| TCTAGTTGGTCACGGAGGTCACACAAGACGGGTA | 2.71 |
| CGAACTAGGTCATCCAAGACAGTGAATACATTGA | 1.93 |
| TCTTATAGATCAACAGGAGGTTAAGAAAGATCGA | 0.452 |
| CGAACTAGGTCAGAACAGGAAAGTGAAGGATGAT | 0.835 |
| ATATGTAGGTTATCGCGTCATTCAGTTTGCGCAT | 0.975 |
